Laboratory results taken from PubChem BioAssay.
Active and inactive are the calls of the source. The rule behind the calls is not given here.

Test system: Aerobactin synthetase IucA (Klebsiella pneumoniae hvKP1)
Test: Biochemical IucA enzyme inhibition primary screen of the Spectrum library (AID 1346200);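 note: 100% = wells without compound and 0% = wells lacking enzyme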
Settings: malachite green pyrophosphate, A620, at 8 µM, stronger effect = lower value

Row | SMILES | activity remaining
1 | Nc1ccn(C2O[C@H](CO)[C@@H](O)[C@@H]2O)c(=O)n1 (stereo not given in full) | 93.2% (inactive)
2 | CC[C@H]1OC(=O)[C@H](C)[C@@H](O[C@H]2C[C@@](C)(OC)[C@@H](O)[C@H](C)O2)[C@H](C)[C@@H](O[C@@H]2O[C@H](C)C[C@H](N(C)C)[C@H]2O)[C@](C)(O)C[C@@H](C)/C(=N\OCOCCOC)[C@H](C)[C@@H](O)[C@]1(C)O | 118% (inactive)
3 | CC[C@@]1(O)C(=O)OCc2c1cc1n(c2=O)Cc2cc3c(CN(C)C)c(O)ccc3nc2-1 | 121% (inactive)
4 | CC(=O)Oc1cc(-c2coc3cc(OC(C)=O)c(OC(C)=O)c(OC(C)=O)c3c2=O)cc(OC(C)=O)c1OC(C)=O | 88.1% (inactive)
5 | O=C(O)c1cc(=O)c2cccc(O)c2[nH]1 | 97.3% (inactive)
6 | N.N.O=C(O)C1(C(=O)O)CCC1.[Pt] | 94.6% (inactive)
7 | COc1cc2nc(N(C)CCCNC(=O)C3CCCO3)nc(N)c2cc1OC (stereo not given) | 120% (inactive)
8 | NC(=O)c1ccccc1O | 88.1% (inactive)
9 | COc1cc2ccc(=O)oc2cc1O | 110% (inactive)
10 | CC(=O)S[C@@H]1CC2=CC(=O)CC[C@]2(C)[C@H]2CC[C@@]3(C)[C@@H](CC[C@@]34CCC(=O)O4)C12 (stereo not given in full) | 106% (inactive)
11 | N[C@@H](CCC(=O)N[C@@H](CS)C(=O)NCC(=O)O)C(=O)O | 101% (inactive)
12 | Oc1cc(O)c2c(c1)O[C@H](c1ccc(O)c(O)c1)[C@H](O)C2 | 99.8% (inactive)
13 | CCCc1cc(=O)[nH]c(=S)[nH]1 | 120% (inactive)
14 | CCCCC(=O)N(Cc1ccc(-c2ccccc2-c2nn[nH]n2)cc1)[C@H](C(=O)O)C(C)C | 121% (inactive)
15 | CC(C)N=C(N)/N=C(\N)Nc1ccc(Cl)cc1 | 102% (inactive)
16 | Cc1cc2cc3c(C)cc(=O)oc3c(C)c2o1 | 117% (inactive)
17 | COc1cc([C@H]2Oc3cc([C@H]4Oc5cc(O)cc(O)c5C(=O)[C@@H]4O)ccc3O[C@@H]2CO)ccc1O | 122% (inactive)
18 | C=CC(C1=CC(=O)C(OC)=CC1=O)c1ccc(OC)cc1 (stereo not given) | 109% (inactive)
19 | CC(=O)OCC(=O)[C@H]1CCC2C3CC=C4C[C@@H](O)CC[C@]4(C)C3CC[C@@]21C (stereo not given in full) | 92.3% (inactive)
20 | O=C(Nc1ccc(C(=O)O)c(O)c1)c1ccccc1 | 89.3% (inactive)

Row | SMILES | activity remaining
21 | NCC[C@@H](O)C(=O)N[C@@H]1C[C@H](N)[C@@H](O[C@H]2O[C@H](CN)[C@@H](O)[C@H](O)[C@H]2O)[C@H](O)[C@H]1O[C@H]1O[C@H](CO)[C@@H](O)[C@H](N)C1O (stereo not given in full) | 113% (inactive)
22 | NC[C@@H]1O[C@H](O[C@@H]2[C@@H](CO)OC(O[C@@H]3[C@@H](O)[C@H](N)C[C@H](N)[C@H]3OC3O[C@H](CN)[C@@H](O)[C@H](O)[C@H]3N)[C@@H]2O)[C@H](N)[C@@H](O)[C@@H]1O (stereo not given in full) | 99.1% (inactive)
23 | O=C(O[C@@H]1Cc2c(O)cc(O)cc2O[C@@H]1c1cc(O)c(O)c(O)c1-c1c([C@H]2Oc3cc(O)cc(O)c3C[C@H]2OC(=O)c2cc(O)c(O)c(O)c2)cc(O)c(O)c1O)c1cc(O)c(O)c(O)c1 | 111% (inactive)
24 | CC(C)[C@@H]1CC[C@@H](C)C[C@H]1OC(=O)c1ccccc1 | 120% (inactive)
25 | CC1=CC2C(CC1=O)C(C)=CCC2C(C)C (stereo not given) | 104% (inactive)
26 | CC(C)=CCC[C@](C)(O)C1CC=C(C)CC1 (stereo not given in full) | 118% (inactive)
27 | CC(C)=CCCC1(C)C=Cc2c(O)c3c(c(CC=C(C)C)c2O1)OC12C(=CCCC1C(C)(C)O[C@@]2(C/C=C(\C)C(=O)O)C(=O)O)C3=O (stereo not given in full) | 116% (inactive)
28 | CC(=O)Oc1cc(OC(C)=O)c2c(c1)O[C@H](c1ccc(OC(C)=O)c(OC(C)=O)c1)[C@@H](OC(C)=O)C2 | 98% (inactive)
29 | COc1c2ccccc2nc2occc12 | 115% (inactive)
30 | CC(=O)O[C@@H]1CC2C(C)(C)[C@H](O)C[C@H](O)[C@]2(C)C2CC[C@@]3(C)C(=CC(=O)O[C@H]3c3ccoc3)[C@@]21C (stereo not given in full) | 102% (inactive)
31 | CC(=O)O[C@H]1CC2CCC3C(CC[C@@]4(C)C3C[C@H]([N+]3(C)CCCCC3)[C@@H]4OC(C)=O)[C@@]2(C)C[C@@H]1[N+]1(C)CCCCC1 (stereo not given in full) | 124% (inactive)
32 | Nc1ccc(C(=O)O)c(O)c1 (tested in a mixture with another compound) | 86.3% (inactive)
33 | CCc1nc(N)nc(N)c1-c1ccc(Cl)cc1 | 108% (inactive)
34 | c1ccc(CN(CC2=NCCN2)c2ccccc2)cc1 | 120% (inactive)
35 | CO[C@@]1(NC(=O)C(C(=O)O)c2ccc(O)cc2)C(=O)N2C(C(=O)O)=C(CSc3nnnn3C)CO[C@@H]21 (stereo not given in full) | 102% (inactive)
36 | COc1c2occc2c(OC)c2c(=O)cc(C)oc12 | 116% (inactive)
37 | CN(C)c1ccc(C(=C2C=CC(=[N+](C)C)C=C2)c2ccc(N(C)C)cc2)cc1 | 118% (inactive)
38 | CCCc1nc(C(C)(C)O)c(C(=O)OCc2oc(=O)oc2C)n1Cc1ccc(-c2ccccc2-c2nn[nH]n2)cc1 | 121% (inactive)
39 | CC(=O)O[C@]1(C(C)=O)CCC2C3C=C(Cl)C4=CC(=O)[C@@H]5C[C@@H]5[C@]4(C)C3CC[C@@]21C (stereo not given in full) | 101% (inactive)
40 | COc1ccc(C(=O)/C=C/c2ccccc2)cc1 | 106% (inactive)
